# Source: ChEMBL document CHEMBL2218924, “A broad activity screen in support of a chemogenomic map for kinase signalling research and drug discovery” (Biochem J, 2013)
# Tests used:
# [1] = molecular target: Tyrosine-protein kinase Fer (Homo sapiens) (UniProt P16591); conditions: at 10 µM
# [2] = molecular target: Tyrosine-protein kinase Fes/Fps (Homo sapiens) (UniProt P07332); conditions: at 1 µM
# [3] = molecular target: Tyrosine-protein kinase Fes/Fps (Homo sapiens) (UniProt P07332); conditions: at 10 µM
# [4] = molecular target: Tyrosine-protein kinase Fgr (Homo sapiens) (UniProt P09769); conditions: at 1 µM
# [5] = molecular target: Tyrosine-protein kinase Fgr (Homo sapiens) (UniProt P09769); conditions: at 10 µM
# [6] = molecular target: Vascular endothelial growth factor receptor 1 (Homo sapiens) (UniProt P17948); conditions: at 1 µM
# Chain of Vascular endothelial growth factor receptor 1 (Homo sapiens) (P17948 whole entry): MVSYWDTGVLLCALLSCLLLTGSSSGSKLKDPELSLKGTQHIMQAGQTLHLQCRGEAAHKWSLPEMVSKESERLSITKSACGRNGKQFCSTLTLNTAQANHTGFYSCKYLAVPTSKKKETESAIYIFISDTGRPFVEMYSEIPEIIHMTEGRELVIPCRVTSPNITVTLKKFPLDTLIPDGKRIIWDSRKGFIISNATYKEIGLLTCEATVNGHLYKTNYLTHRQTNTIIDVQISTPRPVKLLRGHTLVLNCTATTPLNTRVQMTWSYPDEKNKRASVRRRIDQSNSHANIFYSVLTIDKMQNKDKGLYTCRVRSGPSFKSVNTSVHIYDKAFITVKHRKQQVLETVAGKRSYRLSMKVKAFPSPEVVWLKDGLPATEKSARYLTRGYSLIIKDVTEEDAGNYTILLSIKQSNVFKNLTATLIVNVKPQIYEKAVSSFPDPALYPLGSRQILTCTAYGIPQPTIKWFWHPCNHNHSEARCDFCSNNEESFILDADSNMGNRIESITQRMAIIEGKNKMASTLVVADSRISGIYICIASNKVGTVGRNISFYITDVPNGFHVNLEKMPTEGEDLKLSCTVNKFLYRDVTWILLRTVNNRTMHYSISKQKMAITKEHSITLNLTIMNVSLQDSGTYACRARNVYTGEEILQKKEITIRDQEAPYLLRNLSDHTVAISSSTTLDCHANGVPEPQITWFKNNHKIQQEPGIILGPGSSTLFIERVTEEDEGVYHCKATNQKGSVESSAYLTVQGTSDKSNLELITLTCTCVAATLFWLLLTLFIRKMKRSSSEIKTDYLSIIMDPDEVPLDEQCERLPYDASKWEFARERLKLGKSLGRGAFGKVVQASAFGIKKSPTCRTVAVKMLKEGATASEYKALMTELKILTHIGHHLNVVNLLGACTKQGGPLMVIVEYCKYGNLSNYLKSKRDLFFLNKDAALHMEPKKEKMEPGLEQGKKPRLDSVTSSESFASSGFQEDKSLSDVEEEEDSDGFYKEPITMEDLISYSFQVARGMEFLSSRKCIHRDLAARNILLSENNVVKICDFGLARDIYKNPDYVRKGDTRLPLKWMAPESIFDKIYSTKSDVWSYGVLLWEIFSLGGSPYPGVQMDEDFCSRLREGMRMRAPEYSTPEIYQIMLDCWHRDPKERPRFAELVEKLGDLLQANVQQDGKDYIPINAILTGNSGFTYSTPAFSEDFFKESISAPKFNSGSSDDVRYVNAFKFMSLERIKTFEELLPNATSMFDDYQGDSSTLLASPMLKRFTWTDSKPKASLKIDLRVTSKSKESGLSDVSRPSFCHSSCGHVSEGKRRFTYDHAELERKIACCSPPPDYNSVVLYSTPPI
# [7] = molecular target: Vascular endothelial growth factor receptor 1 (Homo sapiens) (UniProt P17948); conditions: at 10 µM
# [8] = molecular target: Receptor-type tyrosine-protein kinase FLT3 (Homo sapiens) (UniProt P36888); conditions: at 1 µM
# [9] = molecular target: Receptor-type tyrosine-protein kinase FLT3 (Homo sapiens) (UniProt P36888); conditions: at 10 µM
# [10] = molecular target: Vascular endothelial growth factor receptor 3 (Homo sapiens) (UniProt P35916); conditions: at 1 µM
# [11] = molecular target: Vascular endothelial growth factor receptor 3 (Homo sapiens) (UniProt P35916); conditions: at 10 µM
# [12] = molecular target: Macrophage colony-stimulating factor 1 receptor (Homo sapiens) (UniProt P07333); conditions: at 1 µM
# Chain of Macrophage colony-stimulating factor 1 receptor (Homo sapiens) (P07333 whole entry): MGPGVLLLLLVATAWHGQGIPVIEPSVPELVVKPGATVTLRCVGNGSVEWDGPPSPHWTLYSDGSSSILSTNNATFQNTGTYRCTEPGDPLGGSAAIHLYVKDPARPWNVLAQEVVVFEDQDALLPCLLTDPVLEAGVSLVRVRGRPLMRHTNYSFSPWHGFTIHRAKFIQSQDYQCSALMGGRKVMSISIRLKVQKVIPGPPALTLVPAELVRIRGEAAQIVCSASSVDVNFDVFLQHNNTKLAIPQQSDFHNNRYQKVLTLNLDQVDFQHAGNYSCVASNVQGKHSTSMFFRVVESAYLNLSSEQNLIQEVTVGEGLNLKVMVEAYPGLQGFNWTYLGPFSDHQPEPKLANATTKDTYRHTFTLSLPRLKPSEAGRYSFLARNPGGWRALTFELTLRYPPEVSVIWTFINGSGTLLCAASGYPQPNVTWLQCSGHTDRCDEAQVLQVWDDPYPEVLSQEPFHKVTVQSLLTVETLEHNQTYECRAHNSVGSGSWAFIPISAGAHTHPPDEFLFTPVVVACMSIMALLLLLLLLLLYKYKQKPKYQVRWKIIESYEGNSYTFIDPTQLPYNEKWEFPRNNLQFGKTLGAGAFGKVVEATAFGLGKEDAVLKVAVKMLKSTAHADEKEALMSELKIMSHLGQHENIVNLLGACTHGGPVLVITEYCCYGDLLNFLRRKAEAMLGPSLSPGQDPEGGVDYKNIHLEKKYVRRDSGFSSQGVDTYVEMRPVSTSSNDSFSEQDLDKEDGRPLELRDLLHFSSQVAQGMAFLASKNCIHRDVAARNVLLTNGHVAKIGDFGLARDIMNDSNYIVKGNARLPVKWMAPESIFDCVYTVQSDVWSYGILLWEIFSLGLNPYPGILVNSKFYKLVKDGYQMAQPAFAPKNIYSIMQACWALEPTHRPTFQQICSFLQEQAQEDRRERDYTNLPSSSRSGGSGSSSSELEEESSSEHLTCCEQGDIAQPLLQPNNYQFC
# [13] = molecular target: Macrophage colony-stimulating factor 1 receptor (Homo sapiens) (UniProt P07333); conditions: at 10 µM
# [14] = molecular target: Tyrosine-protein kinase Fyn (Homo sapiens) (UniProt P06241); conditions: at 1 µM
# Chain of Tyrosine-protein kinase Fyn (Homo sapiens) (P06241 2-537 limits assumed): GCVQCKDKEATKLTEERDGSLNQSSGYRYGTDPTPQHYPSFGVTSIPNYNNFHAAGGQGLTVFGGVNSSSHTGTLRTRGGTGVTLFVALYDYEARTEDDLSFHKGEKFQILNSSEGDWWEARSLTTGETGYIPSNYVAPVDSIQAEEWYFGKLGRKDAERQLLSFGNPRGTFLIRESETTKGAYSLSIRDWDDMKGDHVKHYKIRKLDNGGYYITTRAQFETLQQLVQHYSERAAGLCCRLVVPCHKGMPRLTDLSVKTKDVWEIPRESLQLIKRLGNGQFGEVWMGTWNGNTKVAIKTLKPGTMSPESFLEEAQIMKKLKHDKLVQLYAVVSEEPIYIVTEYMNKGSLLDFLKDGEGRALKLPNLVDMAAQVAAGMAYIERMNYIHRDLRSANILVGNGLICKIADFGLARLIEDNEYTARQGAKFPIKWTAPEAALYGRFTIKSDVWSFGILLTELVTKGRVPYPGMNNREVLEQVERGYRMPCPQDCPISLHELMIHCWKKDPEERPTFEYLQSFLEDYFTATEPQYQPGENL
# [15] = molecular target: Tyrosine-protein kinase Fyn (Homo sapiens) (UniProt P06241); conditions: at 10 µM
# [16] = molecular target: T1, Mitogen-activated protein kinase kinase kinase kinase 2 (Homo sapiens) (UniProt Q12851); conditions: at 1 µM
# T1 sequence (whole entry): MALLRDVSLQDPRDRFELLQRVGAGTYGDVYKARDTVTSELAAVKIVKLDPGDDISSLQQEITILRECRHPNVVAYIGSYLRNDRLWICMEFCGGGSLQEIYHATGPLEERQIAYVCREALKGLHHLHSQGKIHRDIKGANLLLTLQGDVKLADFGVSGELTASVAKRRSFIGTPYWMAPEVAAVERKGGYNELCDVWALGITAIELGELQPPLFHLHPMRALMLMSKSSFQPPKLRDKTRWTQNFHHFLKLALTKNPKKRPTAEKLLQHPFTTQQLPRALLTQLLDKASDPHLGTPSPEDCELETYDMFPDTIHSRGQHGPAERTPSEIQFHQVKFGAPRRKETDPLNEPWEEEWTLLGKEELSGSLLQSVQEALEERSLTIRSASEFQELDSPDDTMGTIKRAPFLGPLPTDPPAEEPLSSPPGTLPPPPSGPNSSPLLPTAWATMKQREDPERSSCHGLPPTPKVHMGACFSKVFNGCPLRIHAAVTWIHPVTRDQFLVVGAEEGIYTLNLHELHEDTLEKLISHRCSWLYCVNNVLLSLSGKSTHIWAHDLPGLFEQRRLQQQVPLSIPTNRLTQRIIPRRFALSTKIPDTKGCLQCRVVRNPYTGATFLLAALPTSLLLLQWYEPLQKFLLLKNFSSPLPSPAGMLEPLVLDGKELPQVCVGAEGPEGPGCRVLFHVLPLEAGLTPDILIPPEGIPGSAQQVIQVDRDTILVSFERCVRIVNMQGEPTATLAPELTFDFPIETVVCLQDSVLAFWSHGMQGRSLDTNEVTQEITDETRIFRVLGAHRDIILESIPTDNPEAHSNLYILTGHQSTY
# [17] = molecular target: T1, Mitogen-activated protein kinase kinase kinase kinase 2 (Homo sapiens); conditions: at 10 µM
# [18] = molecular target: G protein-coupled receptor kinase 5 (Homo sapiens) (UniProt P34947); conditions: at 10 µM
# Chain of G protein-coupled receptor kinase 5 (Homo sapiens) (P34947 whole entry, looked up): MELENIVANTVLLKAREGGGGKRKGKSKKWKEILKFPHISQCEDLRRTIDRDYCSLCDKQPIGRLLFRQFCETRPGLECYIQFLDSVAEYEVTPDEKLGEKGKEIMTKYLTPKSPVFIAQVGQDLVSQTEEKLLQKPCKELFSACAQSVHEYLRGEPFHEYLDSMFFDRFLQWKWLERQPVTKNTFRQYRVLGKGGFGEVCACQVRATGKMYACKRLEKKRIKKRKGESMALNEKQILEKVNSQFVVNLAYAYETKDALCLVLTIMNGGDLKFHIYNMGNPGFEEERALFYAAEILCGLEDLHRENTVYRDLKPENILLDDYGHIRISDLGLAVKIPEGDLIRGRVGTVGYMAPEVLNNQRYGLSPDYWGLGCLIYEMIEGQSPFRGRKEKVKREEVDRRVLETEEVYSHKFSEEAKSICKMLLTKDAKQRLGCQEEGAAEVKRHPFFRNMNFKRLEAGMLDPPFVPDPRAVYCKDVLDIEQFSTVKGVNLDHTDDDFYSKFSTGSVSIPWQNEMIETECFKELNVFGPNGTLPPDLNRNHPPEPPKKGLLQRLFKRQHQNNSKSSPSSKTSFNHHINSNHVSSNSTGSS
# [19] = molecular target: G protein-coupled receptor kinase 6 (Homo sapiens) (UniProt P43250); conditions: at 10 µM
# Chain of G protein-coupled receptor kinase 6 (Homo sapiens) (P43250 whole entry, looked up): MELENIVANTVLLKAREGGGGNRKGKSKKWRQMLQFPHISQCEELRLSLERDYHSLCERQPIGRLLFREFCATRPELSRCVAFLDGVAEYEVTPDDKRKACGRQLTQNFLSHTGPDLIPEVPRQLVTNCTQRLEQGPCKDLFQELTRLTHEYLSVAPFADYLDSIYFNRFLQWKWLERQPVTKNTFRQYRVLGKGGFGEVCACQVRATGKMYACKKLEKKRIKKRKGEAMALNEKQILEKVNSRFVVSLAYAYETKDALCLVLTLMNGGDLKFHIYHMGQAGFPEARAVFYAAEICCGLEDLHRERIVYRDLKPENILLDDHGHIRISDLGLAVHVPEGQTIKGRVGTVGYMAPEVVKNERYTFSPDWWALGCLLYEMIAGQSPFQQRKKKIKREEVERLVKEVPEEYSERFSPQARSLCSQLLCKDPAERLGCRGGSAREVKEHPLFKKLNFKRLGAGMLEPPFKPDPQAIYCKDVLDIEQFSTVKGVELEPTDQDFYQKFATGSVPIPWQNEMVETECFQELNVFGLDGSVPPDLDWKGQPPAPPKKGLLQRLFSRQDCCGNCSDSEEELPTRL
# [20] = molecular target: T2, Rhodopsin kinase GRK7 (Homo sapiens) (UniProt Q8WTQ7); conditions: at 1 µM
# T2 sequence (whole entry): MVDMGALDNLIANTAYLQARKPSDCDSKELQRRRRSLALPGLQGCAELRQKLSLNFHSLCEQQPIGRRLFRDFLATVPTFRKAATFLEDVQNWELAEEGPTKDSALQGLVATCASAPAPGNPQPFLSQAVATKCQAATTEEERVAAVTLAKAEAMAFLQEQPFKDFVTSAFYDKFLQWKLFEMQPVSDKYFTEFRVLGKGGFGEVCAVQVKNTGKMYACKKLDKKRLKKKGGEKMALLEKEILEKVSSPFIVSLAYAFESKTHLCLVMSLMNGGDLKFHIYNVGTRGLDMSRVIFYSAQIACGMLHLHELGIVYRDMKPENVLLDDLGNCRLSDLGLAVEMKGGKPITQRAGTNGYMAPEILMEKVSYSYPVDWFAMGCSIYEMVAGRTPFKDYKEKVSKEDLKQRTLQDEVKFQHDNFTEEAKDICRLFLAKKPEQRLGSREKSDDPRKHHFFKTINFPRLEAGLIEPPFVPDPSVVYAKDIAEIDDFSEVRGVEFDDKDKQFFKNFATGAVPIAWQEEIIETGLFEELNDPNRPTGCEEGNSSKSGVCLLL
# Chain of Tyrosine-protein kinase Fes/Fps (Homo sapiens) (P07332 whole entry): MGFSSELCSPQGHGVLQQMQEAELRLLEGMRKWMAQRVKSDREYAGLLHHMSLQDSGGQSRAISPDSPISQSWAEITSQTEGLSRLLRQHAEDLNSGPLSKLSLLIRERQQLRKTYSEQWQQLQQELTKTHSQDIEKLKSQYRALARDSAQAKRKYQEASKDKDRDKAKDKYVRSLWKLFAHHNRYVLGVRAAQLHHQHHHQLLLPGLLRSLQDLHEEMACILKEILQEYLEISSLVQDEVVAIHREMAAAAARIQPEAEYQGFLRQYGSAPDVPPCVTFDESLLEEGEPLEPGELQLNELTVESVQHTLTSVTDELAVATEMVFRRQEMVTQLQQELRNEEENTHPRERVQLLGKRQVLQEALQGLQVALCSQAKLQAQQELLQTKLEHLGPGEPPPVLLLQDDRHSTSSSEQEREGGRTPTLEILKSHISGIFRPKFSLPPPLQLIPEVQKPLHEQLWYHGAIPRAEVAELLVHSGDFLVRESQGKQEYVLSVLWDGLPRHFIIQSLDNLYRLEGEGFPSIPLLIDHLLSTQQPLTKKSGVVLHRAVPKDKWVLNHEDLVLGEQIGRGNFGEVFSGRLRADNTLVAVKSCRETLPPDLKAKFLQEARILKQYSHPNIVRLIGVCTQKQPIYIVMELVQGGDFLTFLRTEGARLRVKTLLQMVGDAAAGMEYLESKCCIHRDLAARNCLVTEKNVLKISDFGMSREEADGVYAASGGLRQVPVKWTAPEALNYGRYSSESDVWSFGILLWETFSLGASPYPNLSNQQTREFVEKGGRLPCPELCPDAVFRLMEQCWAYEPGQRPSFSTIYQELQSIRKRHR
SMILES,residual activity [1],residual activity [2],residual activity [3],residual activity [4],residual activity [5],residual activity [6],residual activity [7],residual activity [8],residual activity [9],residual activity [10],residual activity [11],residual activity [12],residual activity [13],residual activity [14],residual activity [15],residual activity [16],residual activity [17],residual activity [18],residual activity [19],residual activity [20]
O=C1NC(=O)/C(=C\c2ccc3nccnc3c2)S1,94%,108%,85%,107%,89%,88%,78%,94%,76%,98%,70%,126%,112%,83%,79%,75%,26%,82%,79%,87%
COc1cccc(-c2cc(=O)c3ccccc3o2)c1N,101%,94%,107%,97%,100%,101%,92%,87%,85%,95%,80%,114%,88%,93%,39%,91%,82%,102%,96%,96%
O=C(O)c1ccc2c3c1cccc3c(=O)n1c3ccccc3nc21,5%,98%,71%,97%,87%,92%,81%,50%,22%,74%,43%,102%,75%,80%,59%,38%,21%,70%,91%,102%
O=C1Nc2ccccc2/C1=C1/Nc2ccccc2/C1=N\OCCC(O)CO (stereo not given),35%,71%,48%,3%,3%,1%,0%,0%,0%,-1%,0%,1%,1%,-1%,2%,20%,4%,63%,72%,60%
Oc1n[nH]c2nnc(-c3c(-c4ccccc4)nn4ccccc34)cc12,91%,92%,108%,89%,95%,86%,80%,76%,63%,89%,60%,49%,15%,75%,77%,82%,75%,97%,85%,85%
O=C1Nc2cc(Br)ccc2/C1=C1/Nc2ccccc2/C1=N\O,45%,79%,100%,1%,2%,-1%,1%,1%,1%,1%,1%,5%,8%,1%,2%,16%,25%,98%,86%,94%
Cc1nc2cc3nc(-c4cccs4)cnc3cc2n1C,105%,134%,88%,109%,69%,40%,3%,15%,1%,24%,2%,52%,8%,103%,69%,110%,85%,77%,92%,113%
